From PubChem BioAssay
Hits are enriched below; roughly 1.1% of the tested compounds scored in any of these assays.
CCHFV vOTU inh: CCHFV vOTU protease inhibitors, primary screen, biochemical, Pep-AMC substrate, fluorescence; 370,000 tested, 0.55% active; Crimean-Congo hemorrhagic fever virus L polyprotein viral ovarian tumor (vOTU) protease …; inhibition, % at 11.5 µM; AID 651958, 2012; in the data active = inhibition above about 30%
RecA intein inh: Mtb RecA intein splicing inhibitors, primary screen, biochemical, fluorescence, HTS; inhibition, % (concentration not given with the values); 290,000 tested, 0.75% active; cell-free RecA intein splicing; in the data active = inhibition above about 30%; inconclusive = no clear call, values can overlap the other calls
Y pestis TopoI: Yersinia pestis topoisomerase I inhibitors, primary screen, biochemical, cleavage product accumulation, plate reader, single point. activity, % at 10 µM. DNA topoisomerase I (Yersinia pestis CO92). Y. pestis Topo-I cleavage product accumulation. 360,000 tested, 0.064% active; in the data active = activity above about 50%, passing the limit was not always enough; inconclusive = no clear call, values can overlap the other calls
BioA inh-1: M. tuberculosis BioA enzyme inhibitors, primary screen, biochemical, plate reader, single point, HTS; 7,8-diaminopelargonic acid synthase BioA (Mycobacterium tuberculosis); purified M. tuberculosis BioA enzyme; inhibition, % at 9.99 µM; 360,000 tested, 0.096% active; AID 602481, 2012; in the data active = inhibition above about 40%; inconclusive = no clear call, values can overlap the other calls
Mtb betalactam: beta-lactam sensitization of Mtb H37Rv, H37Rv | M. tuberculosis H37Rv growth with meropenem, percent inhibition | 330,000 tested, 0.27% active | AID 434955, 2010 | inhibition, % at 25 µM;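 note: growth measured after seven days incubation then overnight dye step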
BJeLR lethal: MLPCN primary cell-based screen for lethality selective to Ras in HRASV12 cells | BJeLR (HRASV12) viability, CellTiter-Glo ATP luminescence, 48 h | inhibition, % (concentration not given with the values) | 300,000 tested, 0.17% active; in the data active = inhibition above about 50%; inconclusive = no clear call, values can overlap the other calls
BioA inh-2: Mtb BioA enzyme inhibitors, dose response, biochemical, plate reader, cherry-pick samples, set 03 | shares compounds with BioA inh-1 | purified BioA enzyme | max activity, % | 310 tested, under 10 active | AID 651679, 2012;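 note: top concentration of the dilution series was 10 µM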
Target sequence (P9WQ81 whole entry, looked up): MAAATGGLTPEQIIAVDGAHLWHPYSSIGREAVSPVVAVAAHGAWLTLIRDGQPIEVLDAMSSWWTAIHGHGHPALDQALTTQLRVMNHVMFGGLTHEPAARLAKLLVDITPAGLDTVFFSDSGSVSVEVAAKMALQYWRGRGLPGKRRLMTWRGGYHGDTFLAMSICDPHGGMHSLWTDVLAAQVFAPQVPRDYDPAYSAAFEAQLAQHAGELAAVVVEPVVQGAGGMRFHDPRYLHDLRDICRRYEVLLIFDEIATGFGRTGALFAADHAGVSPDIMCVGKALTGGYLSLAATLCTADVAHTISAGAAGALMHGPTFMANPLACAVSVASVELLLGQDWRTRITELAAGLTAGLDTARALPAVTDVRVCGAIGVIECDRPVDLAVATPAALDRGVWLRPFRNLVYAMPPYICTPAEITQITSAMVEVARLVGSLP
HepG2 tox 2: cytotoxicity in HepG2 cells, dose response, cytotoxicity control, cell-based, plate reader, cherry-pick, two tests; shares compounds with BioA inh-1; max activity, %; 310 tested, under 10 active
NIH3T3 tox 5: cytotoxicity in NIH3T3 fibroblasts, dose response, cytotoxicity control, cell-based, plate reader, cherry-pick, two tests; activity change, negative = cytotoxicity, % at 26 µM; shares compounds with BioA inh-1; AID 651900, 2012; 310 tested, under 10 active
Of the large screens only hits and unclear results are named; the others gave an inactive call (follow-up assays come after a bar, where shown). Unless noted, the rule behind the calls is not given here.

CC1=C(C#N)C(c2cccnc2)C2=C(CC(c3ccc(Cl)cc3)CC2=O)N1 (stereo unspecified)	BioA inh-1 63 | BioA inh-2 inactive | HepG2 tox 2 inactive | NIH3T3 tox 5 inactive
O=C(Nc1ccc(F)c(Cl)c1)C1CCCN(c2cnccn2)C1 (stereo unspecified)	BioA inh-1 41 | BioA inh-2 inactive | HepG2 tox 2 inactive | NIH3T3 tox 5 inactive
Fc1ccc(-c2cnc[nH]2)cc1	none
COc1ccc(-c2ccc3c(c2)[C@H]2[C@H](CCN2C(=O)Cc2cccnc2)[C@H](CO)N3C)cc1	BioA inh-1 43 (no result: CCHFV vOTU inh, RecA intein inh, Y pestis TopoI, Mtb betalactam, BJeLR lethal) | BioA inh-2 inactive | HepG2 tox 2 inactive | NIH3T3 tox 5 inactive
COc1cc2cnc(-c3cccnc3)cc2cc1OC	BioA inh-1 46 (no result: RecA intein inh, BJeLR lethal) | BioA inh-2 inactive | HepG2 tox 2 inactive | NIH3T3 tox 5 inactive
CCOC(=O)c1c(C)oc2c1c1c(c3ccccc32)OCN(Cc2cccnc2)C1	none (no result: CCHFV vOTU inh, RecA intein inh, Mtb betalactam, BJeLR lethal)
NC(=O)c1ccc(Oc2cccc3cccnc23)c([N+](=O)[O-])c1	BioA inh-1 42 | BioA inh-2 inactive | HepG2 tox 2 inactive | NIH3T3 tox 5 inactive
Cc1cc(C)n(-c2ccc(C(=O)Nc3ccc4c(c3)OCO4)cc2)n1	BioA inh-1 44 | BioA inh-2 inactive | HepG2 tox 2 inactive | NIH3T3 tox 5 inactive
COc1ccc(COC[C@@]23Oc4ccccc4[C@@H](NC(=S)N2C)[C@H]3CO[Si](C)(C)C(C)(C)C)cc1	none (no result: CCHFV vOTU inh, RecA intein inh, Y pestis TopoI, Mtb betalactam, BJeLR lethal)
COc1ccc(CCN(C)c2ccc(C(N)=O)cc2[N+](=O)[O-])cc1OC	BioA inh-1 49 | BioA inh-2 inactive | HepG2 tox 2 inactive | NIH3T3 tox 5 inactive
CNC(=O)C[C@@H]1CC[C@H]2[C@@H](COC[C@H](O)CN2C(=O)Nc2cccc(OC)c2)O1	none (no result: CCHFV vOTU inh, RecA intein inh, Y pestis TopoI, Mtb betalactam, BJeLR lethal)
COc1ccc(C(C)NC(=O)Nc2ccc(C(C)=O)cc2)cc1OC (stereo unspecified)	BioA inh-1 43 | BioA inh-2 inactive | HepG2 tox 2 inactive | NIH3T3 tox 5 inactive
Cc1cccc(C(=O)NC2CCN(CC(=O)Nc3ccccc3Cl)CC2)c1	BioA inh-1 49 | BioA inh-2 inactive | HepG2 tox 2 inactive | NIH3T3 tox 5 inactive
O=C(Nc1cccc(F)c1)C1CCCN(c2cnccn2)C1 (stereo unspecified)	BioA inh-1 53 | BioA inh-2 inactive | HepG2 tox 2 inactive | NIH3T3 tox 5 inactive
O=C(Nc1ncc2c(n1)CC(c1ccco1)CC2=O)c1ccccc1 (stereo unspecified)	BioA inh-1 60 | BioA inh-2 inactive | HepG2 tox 2 inactive | NIH3T3 tox 5 inactive
CC[n+]1c(/C=C/Nc2ccccc2)sc2ccccc21	none
CC(=O)Oc1ccc2occ(C(=O)c3cccs3)c2c1	none
CN1c2ccc(-c3ccccc3)cc2[C@H]2[C@H](CCN2C(=O)c2ccccc2F)[C@H]1CO	BioA inh-1 46 (no result: CCHFV vOTU inh, RecA intein inh, Y pestis TopoI, Mtb betalactam, BJeLR lethal) | BioA inh-2 inactive | HepG2 tox 2 inactive | NIH3T3 tox 5 inactive
COC(=O)C1CCN(C(c2ccc(OC)c(OC)c2)c2sc3nc(C)nn3c2O)CC1 (stereo unspecified)	BioA inh-1 45 | BioA inh-2 inactive | HepG2 tox 2 inactive | NIH3T3 tox 5 inactive
O=C(C1CCOCC1)N1CC[C@@H]2[C@H](CO)Nc3ccc(Br)cc3[C@@H]21	BioA inh-1 72 (no result: CCHFV vOTU inh, RecA intein inh, Y pestis TopoI, Mtb betalactam, BJeLR lethal) | BioA inh-2 inactive | HepG2 tox 2 inactive | NIH3T3 tox 5 inactive
CC(=O)c1ccc(NC(=O)CN2CCN(CC(=O)Nc3ccc(C(C)=O)cc3)CC2)cc1	none (no result: Mtb betalactam)
O=C(CSc1nc2c(c(=O)n1-c1ccccc1)SCC2)N1CCN(c2ccccc2)CC1	BioA inh-1 47 | BioA inh-2 inactive | HepG2 tox 2 inactive | NIH3T3 tox 5 inactive
O=C(CSc1nc2c(c(=O)n1-c1ccccc1)SCC2)N1CCOCC1	BioA inh-1 88 | BioA inh-2 inactive | HepG2 tox 2 inactive | NIH3T3 tox 5 inactive
Cc1noc(C)c1COC(=O)Cc1ccc(Cl)cc1	none
CC[n+]1c(/C=C(\C)SC)sc2ccccc21	none
COc1ccc(-c2ccc3c(c2)O[C@H](CN(C)C(C)=O)[C@H](C)CN([C@H](C)CO)S3(=O)=O)cc1	none (no result: CCHFV vOTU inh, RecA intein inh, Y pestis TopoI, Mtb betalactam, BJeLR lethal)
Cc1nc2c(C(=O)N3CCN(c4ccccn4)CC3)cnn2c(C)c1Cc1cccc(Cl)c1	BioA inh-1 40 | BioA inh-2 inactive | HepG2 tox 2 inactive | NIH3T3 tox 5 inactive
Cc1ccccc1S(=O)(=O)N1[C@@H]2Cn3c(cccc3=O)[C@H]1[C@@H](C(=O)N1CCOCC1)[C@@H]2CO	none (no result: CCHFV vOTU inh, RecA intein inh, Y pestis TopoI, Mtb betalactam, BJeLR lethal)
COC(=O)C[C@H]1CC[C@H]2[C@H](COc3ccc(NS(C)(=O)=O)cc3C(=O)N2C)O1	none (no result: CCHFV vOTU inh, RecA intein inh, Y pestis TopoI, Mtb betalactam, BJeLR lethal)
COCC#Cc1ccc2c(c1)O[C@H](CN(C)C(=O)C1CC1)[C@@H](C)CN([C@@H](C)CO)S2(=O)=O	none (no result: CCHFV vOTU inh, RecA intein inh, Y pestis TopoI, Mtb betalactam, BJeLR lethal)
CNC(=O)C[C@H]1CC[C@@H]2[C@H](COC[C@@H](O)CN2C(=O)Nc2cccc(OC)c2)O1	BioA inh-1 77 (no result: CCHFV vOTU inh, RecA intein inh, Y pestis TopoI, Mtb betalactam, BJeLR lethal) | BioA inh-2 inactive | HepG2 tox 2 inactive | NIH3T3 tox 5 inactive
O=C(C1CCOCC1)N1CC[C@@H]2[C@H]1c1cc(Br)ccc1N[C@@H]2CO	BioA inh-1 74 (no result: CCHFV vOTU inh, RecA intein inh, Y pestis TopoI, Mtb betalactam, BJeLR lethal) | BioA inh-2 inactive | HepG2 tox 2 inactive | NIH3T3 tox 5 inactive
Cc1ccc(/C=N/Nc2nncc(-c3ccccc3)n2)o1	none (no result: BioA inh-1)
O=C(O)C1=NN(c2cc(Cl)c(S(=O)(=O)O)cc2Cl)C(=O)C1	none (no result: RecA intein inh, Mtb betalactam, BJeLR lethal)
CCOC(=O)C1(CCc2ccccc2)CCN(C(=O)CN2CCOC2=O)CC1	BioA inh-1 59 | BioA inh-2 inactive | HepG2 tox 2 inactive | NIH3T3 tox 5 inactive
O=C(c1ccncc1)N1CC[C@@H]2[C@H](CO)Nc3ccc(Br)cc3[C@@H]21	BioA inh-1 104 (no result: CCHFV vOTU inh, RecA intein inh, Y pestis TopoI, Mtb betalactam, BJeLR lethal) | BioA inh-2 inactive | HepG2 tox 2 inactive | NIH3T3 tox 5 inactive
CC(C)CNC(=O)[C@@H]1c2ccccc2C(=O)N(CC23CC4CC(CC(C4)C2)C3)[C@H]1c1ccc(CO)cc1	none (no result: CCHFV vOTU inh, RecA intein inh, Y pestis TopoI, Mtb betalactam, BJeLR lethal)
O=C(Cc1ccccc1)N1CC[C@@H]2[C@H](CO)Nc3ccc(Br)cc3[C@@H]21	BioA inh-1 44 (no result: CCHFV vOTU inh, RecA intein inh, Y pestis TopoI, Mtb betalactam, BJeLR lethal) | BioA inh-2 inactive | HepG2 tox 2 inactive | NIH3T3 tox 5 inactive
C[C@@H]1CN([C@@H](C)CO)C(=O)c2cc(NC(=O)Nc3ccc(C(F)(F)F)cc3)ccc2O[C@H]1CN(C)C	none (no result: CCHFV vOTU inh, RecA intein inh, Y pestis TopoI, Mtb betalactam, BJeLR lethal)
